Source: PubChem BioAssay (NCI)
About 83,000 compounds went through this panel and 20% of them were active in at least one assay; those are over-represented in the sample as a whole.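 Each cell line was grown in a 96-well plate and treated with one concentration of compound for 48 hours. Values below 10 were considered active.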 Active and inactive are the calls of the source.

What was measured:
Assay in all cases: NCI-60 one-dose screen, 48 h (100 = growth as untreated, 0 = no growth, -100 = all killed)
Conditions in all cases: 10 µM unless noted
HCT-15 colon = tested on: HCT-15 colon
HT29 colon = tested on: HT29 colon
SNB-75 CNS = tested on: SNB-75 CNS
SNB-19 CNS = tested on: SNB-19 CNS
U251 CNS = tested on: U251 CNS
PC-3 prostate = tested on: PC-3 prostate
SK-MEL-5 melanoma = tested on: SK-MEL-5 melanoma
UACC-62 melanoma = tested on: UACC-62 melanoma
LOX IMVI melanoma = tested on: LOX IMVI melanoma
SK-MEL-28 melanoma = tested on: SK-MEL-28 melanoma
SN12C renal = tested on: SN12C renal
UO-31 renal = tested on: UO-31 renal
TK-10 renal = tested on: TK-10 renal
ACHN renal = tested on: ACHN renal
CAKI-1 renal = tested on: CAKI-1 renal
A498 renal = tested on: A498 renal
CCRF-CEM leukemia = tested on: CCRF-CEM leukemia
MOLT-4 leukemia = tested on: MOLT-4 leukemia

Measured: growth

COc1cc(C2CC(c3cccc(Nc4ccnc5cc(Cl)ccc45)c3)=NN2c2ccccc2)cc(OC)c1OC (centres undefined)
inactive: HCT-15 colon 67.1% | HT29 colon 59.7% | SNB-75 CNS 79.2% | SNB-19 CNS 90.9% | U251 CNS 78.8% | PC-3 prostate 55.2% | SK-MEL-5 melanoma 62.1% | LOX IMVI melanoma 46.1% | SK-MEL-28 melanoma 67.2% | SN12C renal 68.1% | UO-31 renal 38% | TK-10 renal 75.4% | ACHN renal 45% | A498 renal 73.3% | CCRF-CEM leukemia 57.1% | MOLT-4 leukemia 74.4%
active: UACC-62 melanoma 9.18% | CAKI-1 renal 8.35%

COc1cc(C2CC(c3cccc(Nc4ccnc5cc(Cl)ccc45)c3)=NN2c2ccc(Cl)cc2)cc(OC)c1OC (centres undefined)
inactive: HCT-15 colon 54.2% | HT29 colon 76% | SNB-75 CNS 62.4% | SNB-19 CNS 85.9% | U251 CNS 75.2% | PC-3 prostate 51% | SK-MEL-5 melanoma 34.2% | LOX IMVI melanoma 43.5% | SK-MEL-28 melanoma 51.4% | SN12C renal 57.1% | UO-31 renal 23.6% | TK-10 renal 76.7% | ACHN renal 41.5% | CCRF-CEM leukemia 63.1%
active: UACC-62 melanoma 9.05% | CAKI-1 renal -1.85%

Nc1nc(N)c2c(n1)NC(c1sc(Cl)nc1Cl)CC(c1ccc3c(c1)OCO3)=N2 (centres undefined)
active: HT29 colon 5.28% | SNB-75 CNS -1.52% | A498 renal -2.91%
inactive: HCT-15 colon 23.9% | SNB-19 CNS 36.8% | U251 CNS 10.4% | PC-3 prostate 48.8% | SK-MEL-5 melanoma 11% | UACC-62 melanoma 40.1% | LOX IMVI melanoma 40.3% | SK-MEL-28 melanoma 57% | SN12C renal 35.2% | UO-31 renal 30.4% | TK-10 renal 50.6% | ACHN renal 45% | CAKI-1 renal 26.5% | CCRF-CEM leukemia 11.1% | MOLT-4 leukemia 25.3%

CCOC(CN1CCN(CC(C)C(=O)c2ccccc2)CC1)c1ccccc1 (centres undefined)
inactive: HCT-15 colon 100% | HT29 colon 108% | SNB-75 CNS 79% | SNB-19 CNS 97.8% | U251 CNS 90.5% | PC-3 prostate 93.6% | SK-MEL-5 melanoma 90.1% | UACC-62 melanoma 105% | LOX IMVI melanoma 101% | SK-MEL-28 melanoma 98% | SN12C renal 98.6% | UO-31 renal 89% | TK-10 renal 115% | ACHN renal 106% | CAKI-1 renal 93.7% | A498 renal 97.1% | CCRF-CEM leukemia 84.7% | MOLT-4 leukemia 105%

CCCCCCCCCCCCCCCc1cc(O)ccc1[N+](=O)[O-]
inactive: HCT-15 colon 73.7% | HT29 colon 107% | SNB-75 CNS 83.1% | SNB-19 CNS 99.9% | U251 CNS 70.1% | PC-3 prostate 59.5% | SK-MEL-5 melanoma 76.1% | UACC-62 melanoma 67.9% | LOX IMVI melanoma 98% | SK-MEL-28 melanoma 102% | SN12C renal 75.5% | UO-31 renal 58.6% | TK-10 renal 112% | ACHN renal 91.9% | CAKI-1 renal 72.9% | A498 renal 98% | MOLT-4 leukemia 32.2%
active: CCRF-CEM leukemia 9.46%

CCCCn1c(C)nc2cc(Nc3nc(Cl)nc4nc[nH]c34)ccc21
inactive: HCT-15 colon 90.7% | HT29 colon 83.6% | SNB-75 CNS 78.4% | SNB-19 CNS 87.4% | U251 CNS 77.2% | PC-3 prostate 59.7% | SK-MEL-5 melanoma 73.6% | UACC-62 melanoma 73% | LOX IMVI melanoma 90.4% | SK-MEL-28 melanoma 99.4% | SN12C renal 78.9% | UO-31 renal 64.6% | TK-10 renal 73.5% | ACHN renal 85.8% | CAKI-1 renal 76.1% | A498 renal 26% | CCRF-CEM leukemia 78% | MOLT-4 leukemia 64%

COc1ccc2cc(-c3nc(C)c(C(C)=O)c(-c4ccc(C)cc4)n3)ccc2c1
inactive: HCT-15 colon 88.2% | HT29 colon 82.4% | SNB-75 CNS 98.5% | SNB-19 CNS 92.8% | U251 CNS 94.5% | PC-3 prostate 85.9% | SK-MEL-5 melanoma 75.4% | UACC-62 melanoma 71.7% | LOX IMVI melanoma 101% | SK-MEL-28 melanoma 101% | SN12C renal 95.5% | UO-31 renal 72.9% | TK-10 renal 93.9% | ACHN renal 98.7% | CAKI-1 renal 79.5% | A498 renal 83% | CCRF-CEM leukemia 89.7% | MOLT-4 leukemia 106%
